PubChem BioAssay AID687014 (The Scripps Research Institute Molecular Screening Center, 2013)
The campaign covered roughly 370,000 compounds. About 6,800 (1.8%) were called active. The sample holds actives, similar compounds and a random draw of the others, so the mix is not that of the screen. Unmarked numbers belong to inactive results.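 How the source made its calls: active means activation above a cutoff set at the mean of all screened compounds plus 3 SD (cut at about 10% in these data); inactive means the rest.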

What follows are compounds tested on Nuclear hormone receptor DAF-12 (Heterodera glycines), GAL4 fusion (assay: H. glycines DAF-12 receptor agonists, primary screen, cell-based, luminescence, HEK293, GAL4 fusion, UAS-luciferase (AID 687014;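 further: 0% = DMSO wells and 100% = sodium butyrate wells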)). Conditions: HEK293 GAL4-hgDAF12 UAS-luciferase reporter, agonist luminescence; at 6.8 µM; stronger effect = higher value.

| Compound | activation |
| --- | --- |
| Cc1cc(N2CCNC[C@@H]2C)ccc1N1CC[C@H](O)C1 | 0.8% |
| CC(C)(C)c1ccc(OC(=O)N2CCCCC2)cc1 | 14.4% (active) |
| COc1ccc2c(c1)[C@@]13CCCCC1[C@@H](C2)NCC3 (stereo not given in full) | 4.73% |
| Clc1ccc([C@@H]2CC3CCC2N3)cn1 (stereo not given in full) | 1.87% |
| CCCC[N+]1(C)C2CC(OC(=O)C(CO)c3ccccc3)CC1C1OC12 (stereo not given) | -2.54% |
| O=c1[nH]c(=O)n(CCc2ccccc2)c(O)c1/C=N/N1CCOCC1 | 0.56% |
| c1ccc2sc(N3CCNCC3)nc2c1 | 5.89% |
| O=C(Nc1cccc(OC(=O)N2CCCCC2)c1)N1CCOCC1 | -0.57% |
| O=C(N/N=C/c1c(O)n(C2CC2)c(=S)[nH]c1=O)c1ccccc1 | 11.8% (active) |
| CN1CCN(C(=O)COc2ccc(C(C)(C)C)cc2Br)CC1 | 1.63% |
| Brc1ccc2c(c1)CNCc1cnnn1-2 | 0.9% |
| O=c1[nH]c(=S)n(C2CC2)c(O)c1/C=N/N1CCOCC1 | -1.58% |
| Cc1ccccc1CCC[C@@H](CC1CCCCC1)CN(C)C(=O)Oc1ccccc1 | 0.88% |
| CCN(CC)C(=O)[C@@H]1C=C2c3cccc4[nH]c(Br)c(c34)C[C@H]2N(C)C1 | -1.1% |
| O=S(=O)(c1ccccc1)N1CCC2CCNC2C1 (stereo not given) | 1.08% |
| NC(=O)Nc1cccc(C(F)(F)F)c1 | 1.53% |
| Cc1cc(C)c2c(c1)NP(=S)(c1ccccc1)N2 (stereo not given) | 13.1% (active) |
| COP(=O)(Sc1ccccc1)C(Cc1ccccc1)NC(=O)OCc1ccccc1 (stereo not given) | 1.8% |
| c1ccc2sc(C3CCCNC3)nc2c1 (stereo not given) | 11.6% (active) |
| O=C(N/N=C/c1c(O)n(C2CC2)c(=S)[nH]c1=O)c1ccccc1Cl | 2.67% |
| COc1cc(C(c2c(O)c3ccccc3oc2=O)c2c(C)n(C)n(-c3ccccc3)c2=O)ccc1O (stereo not given) | 2.01% |
| CS(=O)(=O)N1CCC2CCNC2C1 (stereo not given) | -2.06% |
| CO[C@H]([C@H](C)/C=C/N(C)C=O)[C@@H](C)C(=O)CC[C@H](C)[C@H](O)[C@H](C)[C@H]1OC(=O)/C=C/C(C)=C/[C@H](O)[C@H](OC)C[C@@H]2C=CC[C@@H](C[C@H](OC)[C@@]3(CO3)[C@@H](OC)C[C@@H](OC)[C@@H]1C)O2 | -9.43% |
| CCC(C)NC1(c2ccccc2)CCCCC1 (stereo not given) | 1.32% |
| COc1cc(OC)cc(C(=O)NCCN2CCC3(CC2)C(=O)NCN3c2ccccc2)c1 | -1.03% |
| O=C(N/N=C/c1c(O)n(Cc2ccccc2)c(=O)[nH]c1=O)c1ccccc1 | 16% (active) |
| CN(C)CC1CCCCC1=O (stereo not given) | 1.62% |
| COc1ccc2c(c1)NP(=S)(c1ccccc1)N2 (stereo not given) | 23.2% (active) |
| CC[N+](CC)(CC)CCCCCCCCCC[N+](CC)(CC)CC | 0.44% |
| O=c1[nH]c(=O)n(Cc2ccccc2)c(O)c1/C=N/Nc1c(F)c(F)c(F)c(F)c1F | -0.57% |
